# PubChem BioAssay (NCI)
# Compounds without any hit were thinned out: in the full panel of roughly 83,000, 20% have a hit.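 Activity criterion: percent growth below 10, measured after cells in 96-well plates were exposed to a single compound concentration for 48 hours.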 Unmarked numbers belong to inactive results. Activity calls are given as the source filed them.
# Test system: HL-60(TB) leukemia
# Assay: NCI-60 one-dose screen, 48 h (100 = growth as untreated, 0 = no growth, -100 = all killed)
# Settings: 10 µM unless noted
row,SMILES,growth
1,O=C(CSc1nc2c(n1Nc1ccccc1)-c1ccccc1SC2)Nc1nccs1,102%
2,COc1ccc(C/C(C)=C(\c2ccc(Cl)cc2)c2ccc(OCCN3CCCCCC3)cc2)cc1,30.7%
3,Cc1ccc2c(c1)nc(C)n2-c1ncnc2c1CC(C)c1cc(O)ccc1N2C (stereo not given),-5.44% (active)
4,Cn1ncc2cc3c(Nc4ccc(Cl)cc4)cccc3nc21,95.1%
5,N#Cc1c(-c2ccc(Cl)cc2)csc1NC(=O)Nc1ccc(Cl)c(C(F)(F)F)c1,-34.2% (active)
6,COc1cc(CNCCCN2C(=O)c3ccc4c5c(ccc(c35)C2=O)C(=O)N(CCCNCc2cc(OC)c(OC)c(OC)c2)C4=O)cc(OC)c1OC,-35.8% (active)
7,O=C1C(Nc2ccc(Br)cc2)=C(I)C(=O)c2ncccc21,-43.2% (active)
8,CCOC(=O)/C(=C/c1ccccc1)C(=O)c1ccccc1,34.5%
9,C=C(CNCCc1ccc(O)cc1)[C@@H]1CC[C@]2(CO)CC[C@]3(C)[C@H](CC[C@@H]4[C@@]5(C)CCC(=O)C(C)(C)[C@@H]5CC[C@]43C)[C@@H]12,-41.5% (active)
10,O=S(=O)(NCCNc1nccc(-c2c(-c3cccc(F)c3)nc3occn23)n1)c1ccc(C(F)(F)F)cc1,106%
11,COc1ccc2cnc(N)c(C#Cc3cc(C(=O)Nc4ccc(CN5CCN(C)CC5)c(C(F)(F)F)c4)cnc3C)c2c1,95%
12,CNCC[C@H](Oc1cccc2ccccc12)c1cccs1,85.5%
13,COc1cc2c(=O)n(CCCN(C)C)c3c4cc5c(cc4ccc3c2cc1OC)OCO5,55%
14,CCCc1cc(=O)oc2c3c(c4c(c12)OC(C)(C)CC4)OC(C)[C@H](C)[C@@H]3O (stereo not given in full),109%
15,O=C([O][Sn]([O]C(=O)c1ccccn1)([c]1ccccc1)[c]1ccccc1)c1ccccn1,68.5%
16,COc1ccc(-c2nc3cc(C(=O)Nc4cc(OC)c(OC)c(OC)c4)ccc3n2C2CCCCC2)cc1,85.9%
17,CC/C(=C(/c1ccc(O)cc1)c1ccc(OCCN2CCCCC2)cc1)c1ccc(OC)cc1,81.6%
18,C#C[C@]1(O)CCC2C3CCc4cc(OC5CCCC5)ccc4C3CC[C@@]21C (stereo not given in full),77%
19,COc1ccc2c(c1)oc1c(C)c3c(c(C)c12)C(=O)N(CCOS(C)(=O)=O)C3=O,93.6%
20,CN1CCN(Cc2ccc(NC(=O)c3cncc(C#Cc4cnc(N)cc4C#N)c3)cc2C(F)(F)F)CC1,4.46% (active)

row,SMILES,growth
1,CCc1ccc(Oc2c(-c3ccc(OCCc4cccc(C(F)(F)F)c4)cc3O)n[nH]c2C(F)(F)F)cc1,50.9%
2,CCCCNc1nnc2n(Cc3ccccc3)c(=O)c3c4c(sc3n12)CCCC4,90.5%
3,COc1ccc(-c2nn(-c3ccc(NC(=O)c4cc(Cl)cc(Cl)c4)cc3)cc2-c2ccncc2)cc1Cl,20.3%
4,COc1ccc(-c2cc(-c3ccc(OC)cc3)c3sc(=O)[nH]c3n2)cc1,84.7%
5,COc1ccc(-c2conc2-c2ccccc2)cc1,15.1%
6,COc1cccc(N2CCN(c3ncnc4cc[nH]c34)CC2)c1,71.3%
7,C=C(C)[C@@H]1CC[C@]2(CN)CC[C@]3(C)[C@H](CC[C@@H]4[C@@]5(C)CCCNC(C)(C)[C@@H]5CC[C@]43C)[C@@H]12,-52.8% (active)
8,CN(C)c1ccc(/C=C/c2c(F)cccc2F)cc1,98.8%
9,COc1ccc(-c2cc3c(C)nc(N)nc3n(C3CCC(OCCO)CC3)c2=O)cn1 (stereo not given),28.4%
10,COc1ccc([C@H]2c3[nH]c4ccccc4c3C[C@H]3C(=O)N(CCCCCCC(=O)NO)CC(=O)N23)cc1,5.31% (active)
11,O=C(/C=C/c1cccc(Cl)c1)c1cccc(OCCCOc2cccc(C(=O)/C=C/c3cccc(Cl)c3)c2)c1,93.1%
12,O=C(Nc1cccc2cccnc12)c1cc(C(=O)c2ccc(Cl)cc2)n2ccc(-c3ccncc3)cc12,125%
13,O=C(CN1CCOCC1)Nc1ccc(Cn2nnc3c2C(=O)c2nnn(Cc4ccc(NC(=O)CN5CCOCC5)cc4)c2C3=O)cc1,-39.1% (active)
14,COc1ccccc1CNCCCN1C(=O)c2ccc3c4c(ccc(c24)C1=O)C(=O)N(CCCNCCCN)C3=O,-42.3% (active)
15,CN1CCN(Cc2ccc(C(=O)Nc3cncc(C#Cc4cnc(N)c5ccccc45)c3)cc2C(F)(F)F)CC1,-71.5% (active)
16,CCN(CC)CCC(CNc1c(C)cnc2cc(Cl)ccc12)c1ccc(Cl)c(Cl)c1 (stereo not given),51.5%
17,COc1ccc(OC)c(/C=C2\Oc3cc(OCCN4CCCC4)ccc3C2=O)c1,69.2%
18,Cc1ccc(-c2cn3cc([N+](=O)[O-])ccc3n2)cc1,47.7%
19,Nc1nc(N)c2nc(CNc3ccc(C(=O)CC(CCC(=O)O)C(=O)O)cc3)cnc2n1 (stereo not given),49%
20,COc1ccc(/C=C/C(=O)c2ccc(NC(=O)CSc3nnc(-c4cc(-c5ccccc5)nc5ccccc45)n3-c3ccccc3)cc2)cc1,95.9%
